NS1 inh: qHTS Assay for Inhibitors of Influenza NS1 Protein Function. AID 2326, 2010. 270,000 tested, 0.4% active. Potency, µM (highest dose often 46.1 µM), without a hit: at the highest dose activity, positive = more growth; calls by dose curve; also: potency is read from the fitted curve at half-maximal effect; actives are rising curves; nearly all actives have a fitted effect of over 50% in size
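A cell-based growth assay was used: compounds that relieve NS1-induced slow growth of budding yeast raise OD600. Assay medium was yeast nitrogen base with ammonium sulphate and -URA supplement, pH 6.0, with 2% galactose.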
Sm TGR block: qHTS Assay for the Inhibitors of Schistosoma Mansoni Peroxiredoxins. Schistosoma mansoni thioredoxin glutathione reductase (TGR), Q962Y6. 360,000 tested, 3% active. Potency, µM (top dose mostly 114 µM), inactives show at the top dose activity change, negative = inhibition, hits mostly inhibitors. purified TGR, DTNB reduction, TNB absorbance 405 nm; also: potency is read from the fitted curve at half-maximal effect; % is scaled to controls: 0 for no effect and ±100 for the full control effect; nearly all actives have a fitted effect of over 60% in size
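Kinetic colorimetric format: TGR-catalysed, NADPH-driven DTNB reduction monitored via TNB absorbance. Enzyme dispensed at 20 nM; compound exposure 15 min at room temperature before reaction start.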
Shiga inhibitor: A qHTS for Small Molecule Inhibitors of Shiga Toxin | 290,000 tested, 9.2% active | AID 2315, 2010 | inhibition, % at 38.7 µM | Vero cells, Shiga toxin protein synthesis inhibition reporter; in the data active = inhibition mostly above about 28%, no sharp cut-off; inactive = mostly below about 43%; also: 0% is about no effect
Pf growth 48h: Primary qHTS for delayed death inhibitors of the malarial parasite plastid, 48 hour incubation; Potency, µM (top dose mostly 28.7 µM), without a hit: at the highest dose activity change, negative = inhibition, most hits filed as inhibitors; 310,000 tested, 5.9% active; P. falciparum luciferase growth in erythrocytes, 48 h; also: potency is read from the fitted curve at half-maximal effect; % is scaled to controls: 0 for no effect and ±100 for the full control effect
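Cell-based growth assay: transgenic P. falciparum expressing firefly luciferase, cultured in red cells within RPMI 1640 containing 0.5% w/v Albumax, 24 mM bicarbonate and gentamycin. A drop in luciferase activity indicates inhibition.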
Pf growth 96h: Primary qHTS for delayed death inhibitors of the malarial parasite plastid, 96 hour incubation. P. falciparum luciferase reporter growth, 96 h. Potency, µM (doses to about 28.7 µM), for inactives: at the highest dose activity change, negative = inhibition, usual class: inhibitors. 320,000 tested, 6.9% active. AID 504834, 2011; also: potency is read from the fitted curve at half-maximal effect; % is scaled to controls: 0 for no effect and ±100 for the full control effect
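Plates of compound plus infected erythrocytes (2% hematocrit, 0.05% parasitemia final) incubate 96 hours, 37 C, 5% CO2. Detection reagent added; reduced luminescence from the parasites' luciferase reporter flags inhibition.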
Cycloheximide cs: Cycloheximide Counterscreen for Small Molecule Inhibitors of Shiga Toxin | cell reporter, cycloheximide protein synthesis inhibition counterscreen | max response, % | 300,000 tested, 12% active | AID 2314, 2010; in the data active = max response mostly above about 13%, no sharp cut-off; inactive = mostly below about 14%; also: read at 38.3 µM for the half of the compounds with a filed dose; 0% is about no effect
Starred values were filed as active, the others as inactive; i = inactive; ? = inconclusive; . = no result given; [ ] = dose if it differs, or a comment. Shown are actives, neighbours in structure and some others; about 21% of the full set was active somewhere. Unless noted, calls follow the shape of the dose curve; as a rule, active = well fitted curve in the direction sought with a large enough effect; inconclusive = small, poorly fitted or top-dose-only effect, or another doubt; inactive = no such curve, though single readings can be large; an effect the other way counts as inactive or inconclusive.

SMILES | NS1 inh | Sm TGR block | Shiga inhibitor | Pf growth 48h | Pf growth 96h | Cycloheximide cs
COc1cc(/C=N/Nc2nc(Nc3ccc(C)cc3)nc(-n3nc(C)cc3C)n2)cc(OC)c1OC | 16% | 0% | 109* | . | 1.9µM* | 7
Cc1cccc(-n2c(SCC(=O)c3c(N)n(C4CC4)c(=O)[nH]c3=O)nnc2N2CCOCC2)c1 | . | -15% | . | ? | 5.2µM* | .
COc1nc(N)nc2nc[nH]c12 | 3% | -15% | -4 | -6% | 18% | -2
COc1ccc(CCN2C(=O)NC(NS(=O)(=O)c3ccc(N)cc3)(C(F)(F)F)C2=O)cc1OC (stereo unspecified) | 8% | -13% | 19 | 3% | 24% | -3
CC(C)CN(C(=O)COC(=O)CCCc1c[nH]c2ccccc12)c1c(N)n(Cc2ccccc2)c(=O)[nH]c1=O | 14% | -33% | -9 | ? | ? | -1
CCCOC(=O)c1ccc(NC(=O)C(CC)CC)cc1 | -5% | -7% | 70* | 89% | 2% | 40*
CCN(CC)S(=O)(=O)c1ccc(/C=C/C(=O)Nc2ccc(N3CCOCC3)cc2)cc1 | 5% | 13% | 16 | 10µM* | 1.9µM* | -1
Cc1nc(Sc2nnnn2C)c2c3c(sc2n1)CCC3 | -3% | -5%[11.4 µM] | -18 | . | 66% | -1
CO/N=C(\N)c1nonc1N | 5% | 12% | 9 | 4% | 35% | 1
CCOc1ccc(NC(=O)CSc2nc3c(c(=O)n2C)SC(C)C3)cc1 (stereo unspecified) | ? | -19% | -5 | 13µM* | 7.4µM* | -3
Cc1ccc(-c2csc(Nc3ccccn3)n2)cc1 | -25% | 4% | . | -25% | ? | 35*
COc1ccc(CNC(=O)Nc2ccc(OC)cc2)cc1 | 4% | -5% | -5 | 9% | . | -3
O=C(N1CCOCC1)N1CCN(c2nc(-c3ccccc3)cs2)CC1 | -8% | -8% | 60 | ? | . | 30*
COCc1nnc(NC(=O)c2ccccc2[N+](=O)[O-])s1 | 5% | -8% | -10 | 16% | 33% | 0
COc1ccc(CNC(=O)CS(=O)(=O)c2cccc3nsnc23)cc1 | . | -4% | . | . | . | .
CCC(Oc1ccccc1)C(=O)Nc1ccc(O)c(-c2nc3cc(C)ccc3o2)c1 (stereo unspecified) | . | 9% | . | . | . | .
COc1ccc(N2Cc3ccccc3C2=NC(=O)c2cncc(Br)c2)cc1 | . | ? | 71* | i | 277% | 40*
Cc1ccc(-c2nnc(Nc3cccc(Br)c3)c3ccccc23)cc1S(=O)(=O)N1CCCCC1 | . | 6% | . | . | . | .
CCOc1ccc(-c2nc(CSCC(=O)NCc3ccco3)c(C)o2)cc1 | -9% | ? | 11 | ? | 13µM* | -3
COc1ccc(NC(=O)[C@@H](NC(=O)N2C[C@H]3C[C@@H](C2)c2cccc(=O)n2C3)C(C)C)cc1OC | -5% | 6% | -6 | 35% | -1% | 2
O=C(CCCCC(=O)NCCCc1ccccc1)NCCCc1ccccc1 | 0% | -16% | -4 | -6% | ? | -3
COc1ccc(-n2nc(C(=O)NCC(=O)NC(C)C)c3ccccc3c2=O)cc1Cl | -2% | -12% | 1 | -17% | 32% | -1
C=CCOC(=O)C1=C(C)NC(C)=C(C(=O)OCC=C)C1c1ccc(C)o1 | 3% | 16µM* | -5 | ? | -4% | 11
O=C(NCc1ccco1)c1ccc(Cn2cc([N+](=O)[O-])cn2)o1 | 2% | 51% | -3 | 8% | . | 1
Nc1cccc(/C=C/c2ccncc2)c1 | 2% | -25% | 59* | 41% | 133% | 20*
CC(Cc1cccs1)NC(=O)Nc1ccc([N+](=O)[O-])cc1 (stereo unspecified) | -42% | 55% | 73* | -13% | 0% | 30*
Cc1occc1-c1nnc(SCc2nnc(-c3ccc(Cl)cc3)o2)n1C | -14% | ? | 65* | 22% | -27% | 31*
O=C(NC1=NCCS1)c1cc(-c2cccc(Br)c2)nc2ccccc12 | -29% | 4% | 22 | ? | -6% | 20*

High-throughput results: PubChem BioAssay, National Center for Advancing Translational Sciences (NCATS)
